# Laboratory results taken from the supplement of paper PMC10849652.
# About 8,800 targets were measured; listed, in parts, are those with a hit and a random draw of the rest. About 0.5% of all pairs of compound and target were hits. A number with no mark means an inactive call.
# Compound: C/C(=N\NC(=O)C1=CC(=CC=C1)S(=O)(=O)N2CCOCC2)/C3=C(C=CC(=C3)Cl)O
# Assay: log2 fold change, soluble protein after heating vs DMSO (PISA); higher = thermal stabilisation; K562 lysate, 10 uM; active = over 0.2 and 3.5 SD of the protein, either way, in both replicates (recomputed)
# Method in brief: (§1)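 K562 pellets were dounce-homogenised in PBS pH 7.4 containing 1 mM MgCl2, and the crude extract, at 1 mg/mL protein, was exposed to 10 μM compound for 30 min. Aliquots were heated for 3 min across 48°C-58°C, pooled, brought to 0.5% NP-40 at 4°C and spun at 21,000xg for 90 min, with the supernatant taken as soluble protein. TMTpro 16plex LC-MS/MS with equalised channel sums quantified that protein. Values are log-two fold changes in thermal stability relative to solvent controls, taken from duplicates.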
# Sequence of UniProt Q96II8 (Q96II8 whole entry, looked up): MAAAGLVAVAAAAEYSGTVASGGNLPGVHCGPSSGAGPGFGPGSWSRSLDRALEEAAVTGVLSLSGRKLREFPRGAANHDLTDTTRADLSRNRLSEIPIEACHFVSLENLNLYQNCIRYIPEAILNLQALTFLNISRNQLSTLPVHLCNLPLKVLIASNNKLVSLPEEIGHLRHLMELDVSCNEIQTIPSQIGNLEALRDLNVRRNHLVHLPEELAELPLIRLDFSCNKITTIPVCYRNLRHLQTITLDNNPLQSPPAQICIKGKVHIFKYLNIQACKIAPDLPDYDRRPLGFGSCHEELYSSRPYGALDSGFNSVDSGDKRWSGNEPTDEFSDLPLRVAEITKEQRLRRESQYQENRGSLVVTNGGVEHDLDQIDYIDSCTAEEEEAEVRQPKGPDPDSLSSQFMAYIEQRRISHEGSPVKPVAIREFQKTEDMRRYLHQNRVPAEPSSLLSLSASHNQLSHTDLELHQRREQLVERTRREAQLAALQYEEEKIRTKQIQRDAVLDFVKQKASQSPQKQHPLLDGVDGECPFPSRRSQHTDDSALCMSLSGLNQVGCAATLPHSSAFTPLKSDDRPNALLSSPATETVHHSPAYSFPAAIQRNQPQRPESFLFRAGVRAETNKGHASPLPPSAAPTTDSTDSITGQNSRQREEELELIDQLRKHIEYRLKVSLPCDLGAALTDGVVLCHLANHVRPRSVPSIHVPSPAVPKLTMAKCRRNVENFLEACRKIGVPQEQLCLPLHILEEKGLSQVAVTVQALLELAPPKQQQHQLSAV
# Sequence of UniProt P49917 (P49917 whole entry, looked up): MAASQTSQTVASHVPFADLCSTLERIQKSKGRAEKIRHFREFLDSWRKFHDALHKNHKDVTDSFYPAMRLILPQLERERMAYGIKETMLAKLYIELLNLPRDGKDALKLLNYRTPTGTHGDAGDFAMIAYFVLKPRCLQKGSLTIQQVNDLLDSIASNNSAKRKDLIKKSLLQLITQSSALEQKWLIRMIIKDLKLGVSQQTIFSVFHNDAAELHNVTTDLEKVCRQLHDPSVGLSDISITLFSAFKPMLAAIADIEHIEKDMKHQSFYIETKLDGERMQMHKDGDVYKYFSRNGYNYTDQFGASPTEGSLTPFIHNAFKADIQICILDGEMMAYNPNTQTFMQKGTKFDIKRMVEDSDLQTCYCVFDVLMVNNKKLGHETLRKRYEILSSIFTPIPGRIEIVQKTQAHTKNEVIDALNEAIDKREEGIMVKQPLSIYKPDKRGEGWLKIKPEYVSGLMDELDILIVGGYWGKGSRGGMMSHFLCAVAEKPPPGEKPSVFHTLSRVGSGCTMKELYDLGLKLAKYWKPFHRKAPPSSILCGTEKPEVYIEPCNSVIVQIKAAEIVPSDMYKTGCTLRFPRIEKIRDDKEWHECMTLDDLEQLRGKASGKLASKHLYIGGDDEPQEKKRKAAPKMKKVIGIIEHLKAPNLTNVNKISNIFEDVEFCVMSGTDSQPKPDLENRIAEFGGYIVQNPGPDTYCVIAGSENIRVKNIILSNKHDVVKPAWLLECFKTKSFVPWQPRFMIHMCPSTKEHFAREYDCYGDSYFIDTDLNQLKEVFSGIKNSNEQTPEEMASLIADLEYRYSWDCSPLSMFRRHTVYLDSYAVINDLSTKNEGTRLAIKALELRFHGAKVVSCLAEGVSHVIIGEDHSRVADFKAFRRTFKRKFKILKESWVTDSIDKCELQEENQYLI
# Sequence of UniProt O95297 (O95297 whole entry, looked up): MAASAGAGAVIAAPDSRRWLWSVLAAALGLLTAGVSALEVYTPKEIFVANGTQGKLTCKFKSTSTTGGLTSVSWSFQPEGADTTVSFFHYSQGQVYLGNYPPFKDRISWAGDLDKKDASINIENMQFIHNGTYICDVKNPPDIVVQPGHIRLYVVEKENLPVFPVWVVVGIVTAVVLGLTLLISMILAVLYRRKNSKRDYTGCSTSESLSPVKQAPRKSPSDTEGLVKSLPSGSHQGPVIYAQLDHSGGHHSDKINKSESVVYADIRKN
# Sequence of UniProt Q99797 (Q99797 whole entry, looked up): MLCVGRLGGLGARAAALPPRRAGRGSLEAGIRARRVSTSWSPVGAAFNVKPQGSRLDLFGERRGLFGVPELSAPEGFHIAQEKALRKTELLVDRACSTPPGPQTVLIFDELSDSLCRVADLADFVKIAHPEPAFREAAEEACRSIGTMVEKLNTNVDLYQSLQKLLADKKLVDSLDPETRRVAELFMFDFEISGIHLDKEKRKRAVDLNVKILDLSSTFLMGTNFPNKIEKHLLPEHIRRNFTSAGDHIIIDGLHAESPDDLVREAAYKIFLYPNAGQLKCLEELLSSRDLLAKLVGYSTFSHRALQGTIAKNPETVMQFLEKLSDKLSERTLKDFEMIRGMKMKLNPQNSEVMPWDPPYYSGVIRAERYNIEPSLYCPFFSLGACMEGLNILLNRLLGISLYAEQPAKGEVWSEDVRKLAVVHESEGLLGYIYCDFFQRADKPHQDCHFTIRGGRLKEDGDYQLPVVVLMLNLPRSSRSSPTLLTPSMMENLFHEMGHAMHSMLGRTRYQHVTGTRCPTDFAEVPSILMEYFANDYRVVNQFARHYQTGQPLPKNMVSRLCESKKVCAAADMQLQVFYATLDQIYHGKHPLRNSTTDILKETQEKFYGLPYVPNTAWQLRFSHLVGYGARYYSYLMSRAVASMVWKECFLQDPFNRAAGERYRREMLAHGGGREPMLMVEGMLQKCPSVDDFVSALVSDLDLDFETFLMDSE
# Sequence of UniProt Q7Z3D4 (Q7Z3D4 whole entry, looked up): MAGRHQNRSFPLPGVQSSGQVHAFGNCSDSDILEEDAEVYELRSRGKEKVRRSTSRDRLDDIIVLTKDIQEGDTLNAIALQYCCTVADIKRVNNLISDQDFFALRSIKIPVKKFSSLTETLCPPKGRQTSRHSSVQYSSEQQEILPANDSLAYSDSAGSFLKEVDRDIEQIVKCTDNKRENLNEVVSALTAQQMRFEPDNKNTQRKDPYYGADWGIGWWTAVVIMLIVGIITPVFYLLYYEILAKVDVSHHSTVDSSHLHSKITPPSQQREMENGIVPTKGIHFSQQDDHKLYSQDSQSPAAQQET
# Sequence of UniProt Q9ULI4 (Q9ULI4 whole entry, looked up): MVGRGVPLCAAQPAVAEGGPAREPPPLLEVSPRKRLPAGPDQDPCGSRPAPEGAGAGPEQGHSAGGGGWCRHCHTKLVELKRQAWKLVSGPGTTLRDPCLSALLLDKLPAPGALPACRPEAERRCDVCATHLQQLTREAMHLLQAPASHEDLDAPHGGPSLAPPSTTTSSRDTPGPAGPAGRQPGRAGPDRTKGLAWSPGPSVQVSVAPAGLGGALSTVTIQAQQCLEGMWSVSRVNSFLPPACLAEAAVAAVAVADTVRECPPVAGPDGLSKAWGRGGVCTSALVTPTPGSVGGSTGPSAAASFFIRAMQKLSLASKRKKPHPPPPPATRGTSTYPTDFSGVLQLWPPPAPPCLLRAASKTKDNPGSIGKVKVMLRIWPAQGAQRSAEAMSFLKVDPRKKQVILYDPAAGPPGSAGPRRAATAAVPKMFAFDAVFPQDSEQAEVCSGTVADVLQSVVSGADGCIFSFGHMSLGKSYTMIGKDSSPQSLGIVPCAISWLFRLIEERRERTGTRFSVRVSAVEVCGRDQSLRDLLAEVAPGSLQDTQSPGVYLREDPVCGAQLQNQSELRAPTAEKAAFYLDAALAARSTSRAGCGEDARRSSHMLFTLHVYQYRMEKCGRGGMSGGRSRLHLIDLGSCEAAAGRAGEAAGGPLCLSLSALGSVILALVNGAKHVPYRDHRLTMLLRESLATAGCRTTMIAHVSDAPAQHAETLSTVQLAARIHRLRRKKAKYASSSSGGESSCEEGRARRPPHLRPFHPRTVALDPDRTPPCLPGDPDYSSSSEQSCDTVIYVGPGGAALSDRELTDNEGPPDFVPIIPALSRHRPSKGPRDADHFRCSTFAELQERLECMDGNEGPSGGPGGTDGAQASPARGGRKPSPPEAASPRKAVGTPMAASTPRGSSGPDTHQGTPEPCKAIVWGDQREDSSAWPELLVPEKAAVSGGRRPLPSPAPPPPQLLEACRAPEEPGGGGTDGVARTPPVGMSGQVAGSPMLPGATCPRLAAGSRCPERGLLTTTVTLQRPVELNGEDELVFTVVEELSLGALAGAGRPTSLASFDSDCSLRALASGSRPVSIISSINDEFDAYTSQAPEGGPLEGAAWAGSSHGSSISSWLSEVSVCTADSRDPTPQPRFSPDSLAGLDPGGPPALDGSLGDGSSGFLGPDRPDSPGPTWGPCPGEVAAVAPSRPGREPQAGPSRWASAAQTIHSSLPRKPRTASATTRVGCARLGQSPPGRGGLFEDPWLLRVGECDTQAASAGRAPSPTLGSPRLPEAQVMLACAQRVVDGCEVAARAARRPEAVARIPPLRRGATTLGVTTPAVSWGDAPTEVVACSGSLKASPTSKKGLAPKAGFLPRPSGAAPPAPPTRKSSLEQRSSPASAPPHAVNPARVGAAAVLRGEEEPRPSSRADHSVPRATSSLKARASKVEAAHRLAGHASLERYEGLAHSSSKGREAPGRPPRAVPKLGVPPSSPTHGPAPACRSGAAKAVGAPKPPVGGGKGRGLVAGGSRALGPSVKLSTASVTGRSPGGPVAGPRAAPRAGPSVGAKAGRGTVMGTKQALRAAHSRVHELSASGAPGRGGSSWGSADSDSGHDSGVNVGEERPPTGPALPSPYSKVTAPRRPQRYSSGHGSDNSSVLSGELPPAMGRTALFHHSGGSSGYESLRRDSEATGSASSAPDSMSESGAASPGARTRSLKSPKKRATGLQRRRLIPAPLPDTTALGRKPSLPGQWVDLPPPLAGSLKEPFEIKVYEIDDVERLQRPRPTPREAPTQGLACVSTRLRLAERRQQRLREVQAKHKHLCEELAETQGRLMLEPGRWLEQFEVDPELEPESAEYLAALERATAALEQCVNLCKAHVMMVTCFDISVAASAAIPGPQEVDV
row,Target,log2 fold change
1,MLST8 (UniProt Q9BVC4),0.008
2,MIPEP (UniProt Q99797),-0.06
3,LSS (UniProt P48449),0.057
4,LIG3 (UniProt P49916),0.027
5,LSG1 (UniProt Q9H089),0.036
6,MFF isoform 2 (UniProt Q9GZY8),-0.056
7,LIG4 (UniProt P49917),0.014
8,MICU2 (UniProt Q8IYU8),0.04
9,MAP7D3 (UniProt Q8IWC1),0.053
10,LARS2 (UniProt Q15031),0.033
11,LUC7L (UniProt Q9NQ29),0.021
12,MED8 isoform 2 (UniProt Q96G25),0.007
13,MAP4 (UniProt P27816),-0.013
14,MITD1 (UniProt Q8WV92),0.025
15,MIF4GD isoform 3 (UniProt A9UHW6),0.041
16,LRCH3 (UniProt Q96II8),0.047
17,MLH1 (UniProt P40692),0.021
18,MAP4 (UniProt E7EVA0),0.01
19,MBOAT2 (UniProt Q6ZWT7),0.014
20,LYSMD3 (UniProt Q7Z3D4),-0.051

row,Target,log2 fold change
1,KPNA4 (UniProt O00629),-0.037
2,LYN (UniProt P07948),-0.047
3,KPNA2 (UniProt P52292),0.03
4,"MICB, A0A140T979",0.086
5,KIF26A (UniProt Q9ULI4),-0.053
6,MORF4L1 isoform 2 (UniProt Q9UBU8),0.06
7,LBR (UniProt Q14739),0.052
8,MAP11 (UniProt Q8WVR3),-0.018
9,KNSTRN (UniProt Q9Y448),-0.003
10,KNL1 (UniProt Q8NG31),-0.015
11,MAST4 (UniProt O15021),-0.026
12,LTN1 isoform 3 (UniProt O94822),0.021
13,MECR (UniProt Q9BV79),0.027
14,MAP4K2 (UniProt Q12851),-0.202
15,MAPK8 isoform 3 (UniProt P45983),-0.039
16,MPZL1 (UniProt O95297),0.068
17,MRPL28 (UniProt Q13084),-0.085
18,KRI1 (UniProt Q8N9T8),-0.038
19,MPP1 (UniProt Q00013),0.017

# Compound: C1=CC(=CC=C1C2=NC3=C(N2)C=C(C=C3)C(=O)N)OC4=CC=C(C=C4)Cl
# Assay: as above
# Method in brief: as §1
row,Target,log2 fold change
1,MLST8 (UniProt Q9BVC4),-0.041
2,MIPEP (UniProt Q99797),0.005
3,LSS (UniProt P48449),0.001
4,LIG3 (UniProt P49916),-0.04
5,LSG1 (UniProt Q9H089),-0.059
6,MFF isoform 2 (UniProt Q9GZY8),0.021
7,LIG4 (UniProt P49917),-0.04
8,MICU2 (UniProt Q8IYU8),-0.008
9,MAP7D3 (UniProt Q8IWC1),0.281
10,LARS2 (UniProt Q15031),0.549 (active)
11,LUC7L (UniProt Q9NQ29),-0.097
12,MED8 isoform 2 (UniProt Q96G25),-0.001
13,MAP4 (UniProt P27816),0.031
14,MITD1 (UniProt Q8WV92),-0.019
15,MIF4GD isoform 3 (UniProt A9UHW6),0.03
16,LRCH3 (UniProt Q96II8),0.021
17,MLH1 (UniProt P40692),-0.011
18,MAP4 (UniProt E7EVA0),0.113
19,MBOAT2 (UniProt Q6ZWT7),-0.111
20,LYSMD3 (UniProt Q7Z3D4),0.044

row,Target,log2 fold change
1,KPNA4 (UniProt O00629),0.046
2,LYN (UniProt P07948),0.026
3,KPNA2 (UniProt P52292),-0.026
4,"MICB, A0A140T979",-0.029
5,KIF26A (UniProt Q9ULI4),-0.089
6,MORF4L1 isoform 2 (UniProt Q9UBU8),0.046
7,LBR (UniProt Q14739),-0.066
8,MAP11 (UniProt Q8WVR3),-0.009
9,KNSTRN (UniProt Q9Y448),-0.018
10,KNL1 (UniProt Q8NG31),0.002
11,MAST4 (UniProt O15021),-0.031
12,LTN1 isoform 3 (UniProt O94822),-0.065
13,MECR (UniProt Q9BV79),-0.005
14,MAP4K2 (UniProt Q12851),-0.082
15,MAPK8 isoform 3 (UniProt P45983),-0.091
16,MPZL1 (UniProt O95297),-0.036
17,MRPL28 (UniProt Q13084),0.027
18,KRI1 (UniProt Q8N9T8),-0.017
19,MPP1 (UniProt Q00013),-0.007
